# Test results published in PubChem BioAssay (NCI).
# Values joined by “and” are separate entries in the source; they are usually repeats but may differ in a detail not shown here. Equal entries are not always repeated. Compounds without any hit were thinned out: in the full panel of roughly 83,000, 20% have a hit.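 48-hour exposure, single concentration, 96-well plates; percent growth endpoint where 0 means no net growth. Active: below 10.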 Active and inactive are the calls of the source.
# System: MCF7 breast
# Assay: NCI-60 one-dose screen, 48 h (100 = growth as untreated, 0 = no growth, -100 = all killed)
# Settings: 10 µM
# Description: Growth inhibition of the MCF7 human tumor cell line is measured as a screen for anti-cancer activity. Cells are grown in 96 well plates and exposed to the test compound for 48 hours. Compounds are tested at a single concentration, which is 10^-5 M for most compounds. The reported endpoint is percent growth (GI% or GIPRCNT), where numbers from 0 - 100% represent growth inhibition, and numbers from -100% - 0 represent cell death. For example, a value of 40 represents 60% growth inhibition. A value of 0 means no net growth occurred over the course of the experiment. A value of -40 indicates 40% of cells at the beginning of the experiment died by the end of the experiment. A value of -100 means all cells are dead at the end of the experiment.
# NCI-60 Human Tumor Cell Lines Screen was performed using the standard one-dose NCI protocol, which is described in more detail at https://dtp.cancer.gov/discovery_development/nci-60/default.htm.
# Compounds with GIPRCNT values below 10 were considered active. Activity score was based on GIPRCNT using the following formula: […]
# Score is 0 for GIPRCNT values of 100 or above, 50 for GIPRCNT values of 0, and 100 for GIPRCNT values of -100.
row,Structure (SMILES),growth
1,Cc1cc(N(CCOS(C)(=O)=O)CCOS(C)(=O)=O)ccc1C=Nc1ccc(-c2nc(Cc3ccccc3)sc2C)cc1,36.8% (inactive)
2,C=C1C(=O)OC2CC1C(OC(C)=O)C/C(C)=C/CC/C(C)=C\CCC2(C)O (stereo not given),10.6% (inactive)
3,Cc1ccc(Sc2ccccc2N)cc1,53.7% (inactive)
4,CN(C)CCOC1(Cc2ccc(Cl)cc2Cl)CCC(C(C)(C)C)CC1 (stereo not given),-46.4% (active) and -87.7% (active)
5,C#CCN(Cc1ccc2nc(N)[nH]c(=O)c2c1)c1ccc(C(=O)NC(CCC(=O)O)C(=O)O)cc1 (stereo not given),22.4% (inactive)
6,O=[N+]([O-])c1cc[n+]([O-])cc1,97.6% (inactive)
7,COc1ccc(C(=O)C(CN(C)C)CN(C)C)cc1,14.3% (inactive)
8,CC1=CC(=C(c2ccc(N)cc2)c2ccc(N)cc2)C=CC1=N,9.83% (active) and 19.6% (inactive)

# Same assay, conditions: 100 µM
row,Structure (SMILES),growth
1,C=C1C(=O)OC2CC1C(OC(C)=O)C/C(C)=C/CC/C(C)=C\CCC2(C)O (stereo not given),-90.9% (active)
2,COc1cc([C@@H]2c3cc4c(cc3[C@@H](Nc3ccc(NC(=O)c5cc([N+](=O)[O-])cn5C)cc3)[C@H]3COC(=O)[C@H]23)OCO4)cc(OC)c1O,5.63% (active)
